Reference: PubChem BioAssay (NCI)
Compounds without any hit were thinned out: in the full panel of roughly 83,000, 20% have a hit.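 Assay: single dose, 48 h. Readout: percent growth (0 = no net growth; negative = cell death). Active: <10.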 Activity calls are given as the source filed them.

The compounds below were run on MDA-MB-468 breast (assay: NCI-60 one-dose screen, 48 h (100 = growth as untreated, 0 = no growth, -100 = all killed)). Settings: 10 µM unless noted.
In the case of CCOC(=O)c1ccc2c(c1)c1c(C)c3cccnc3c(C)c1n2C, the growth is reported as 64.4% (inactive).
For Cc1cc[n+](CCCC[n+]2ccc(C)cc2)cc1, the growth was 99% (inactive).
With COc1ccc(Nc2cc(C)nc(N3CCN(c4ccnc5cc(Cl)ccc45)CC3)n2)cc1 the growth was 21.7% (inactive).
Cc1ccc([N+](=O)[O-])cc1Br was tested, and the growth was 98.1% (inactive).
In the case of Cc1ccc(Nc2nc(N)nc(Nc3ccc4ccccc4c3)n2)cc1, the growth is reported as 20.2% (inactive).
For CCOCC(=O)C(C#N)c1ccc(Cl)c(Cl)c1 (stereo not given), the growth was 90.9% (inactive).
With O=c1c2c(=NCCN3CCCC3)cc3c(=O)n(CCCN4CCOCC4)c(=O)c4ccc(c(O)n1CCCN1CCOCC1)c2c4-3 the growth was -49.4% (active).
CC(=O)Nc1nc(C(=O)N2N=C(C)/C(=C/c3ccccc3)C2=O)cs1 was tested, and the growth was 103% (inactive).
O=S(=O)(NCCNc1nccc(-c2c(-c3cccc(O)c3)nc3occn23)n1)c1ccc(Cl)cc1 was tested, and the growth was 97.9% (inactive).
In the case of Cn1cnc([N+](=O)[O-])c1/C=C1\Oc2ccc(Cl)cc2C1=O, the growth is reported as 79.8% (inactive).
For O=C(/C=C/C12c3ccccc3C(c3ccccc31)C1C(=O)NC(=O)C12)c1ccncc1 (stereo not given), the growth was 6.35% (active).
O=C(Nc1ccc(C(=O)Nc2ccc(C3=NCCCN3)cc2)cc1)Nc1ccc(C2=NCCCN2)cc1 was tested, and the growth was 66.6% (inactive).
For Nc1ccc(Nc2ncnc3sc4c(c23)CCN(Cc2ccccc2)C4)cc1, the growth was 90.4% (inactive).
With CC(NC(=O)CCl)c1ccccc1 (stereo not given) the growth was 89% (inactive).
In the case of O=C(c1nn(-c2ccc(Cl)cc2)cc1O)n1nc(C(F)(F)F)cc1-c1ccccc1, the growth is reported as 32.8% (inactive).
For N/C(=N\c1nc2ccccc2[nH]1)NC(=O)Cc1cccc2ccccc12, the growth was 79.8% (inactive).
COC(=O)C(c1ccccc1)C(CC(=O)c1ccccc1)c1ccccc1 (stereo not given) was tested, and the growth was 87.5% (inactive).
CC1(C)CC[C@]2(C(=O)N3CCOCC3)CC[C@]3(C)C(=CC[C@@H]4[C@@]5(C)C/C(=C/c6ccco6)C(=O)C(C)(C)[C@@H]5CC[C@]43C)[C@@H]2C1 was tested, and the growth was 82.3% (inactive).
For O=C(O)c1ccc(-n2cc(/C=N/Nc3ccccc3F)c(-c3ccc(O)cc3)n2)cc1, the growth was 78.3% (inactive).
For O=c1[nH]cnc2nc[nH]c12, the growth was 100% (inactive).
With COc1ccc(-c2cn[nH]c2-c2cc(OC)c(OC)c(OC)c2)cc1 the growth was 11.8% (inactive).
In the case of Cc1ccsc1[C@H]1c2[nH]c3ccccc3c2C[C@H]2C(=O)N(CCCCCCC(=O)NO)CC(=O)N12, the growth is reported as 46.6% (inactive).
In the case of O=C(Nc1ccc(Cl)cc1)N1NC(c2ccc(Cl)cc2)C=C1c1ccccc1 (stereo not given), the growth is reported as 98.3% (inactive).
With O=C(CCNCc1ccccc1)c1ccccc1 the growth was 98.2% (inactive).
In the case of COc1ccc(CN2C(=O)/C(=C\c3cc(OC)c(OC)c(OC)c3)c3ccccc32)cc1, the growth is reported as 5.64% (active).
With Clc1nc(N2CCC[N+]3(CC2)CC[N+]2(CCCNCC2)CC3)nc(N2CCC[N+]3(CC2)CC[N+]2(CCCNCC2)CC3)n1 (stereo not given) the growth was 65.8% (inactive).
With COc1ccccc1/C=C1\Oc2cc(OCCCN3CCCC3)ccc2C1=O the growth was 85.9% (inactive).
For CCOC(=O)c1csc(NC(=O)CSc2nc3sc4c(c3c(=O)n2-c2ccc(Cl)cc2)CCCC4)n1, the growth was 102% (inactive).
Clc1ccc(-c2nc3ccccc3s2)cc1Cl was tested, and the growth was 110% (inactive).
In the case of CN1CCN(CCOc2ccc(-c3cnc4c(-c5cccc(F)c5F)cnn4c3)cc2)CC1, the growth is reported as 94.8% (inactive).
In the case of COc1cc(N)c2ncccc2c1Cl, the growth is reported as 103% (inactive).
For COc1cc(-c2nn(-c3cccc(NC(=O)Nc4cc(C(F)(F)F)cc(C(F)(F)F)c4)c3)cc2-c2ccncc2)ccc1Cl, the growth was -25.4% (active).
For C=CCN=c1sc(-c2ccc3ccccc3c2)cn1NC(=O)c1cc2ccc1CCc1ccc(cc1)CC2, the growth was 39.1% (inactive).
For C#Cc1cccc(NC(=O)c2ccccc2NC(=O)CCl)c1, the growth was 76.1% [8.25 µM] (inactive).
O=C(Nc1ccc(Cl)cc1)N1CCN(c2ccc3nncn3n2)CC1 was tested, and the growth was -78.2% (active).
With O=C(O)CS(=O)c1ccc(Cl)cc1 (stereo not given) the growth was 103% (inactive).
Cc1ccc(C(=O)/C(=C\c2ccc([N+](=O)[O-])cc2)S(=O)Cc2ccc(Cl)cc2)cc1 (stereo not given) was tested, and the growth was 24.3% (inactive).
Cc1cc(N(CCNc2ccnc3cc(Cl)ccc23)Cc2ccc3c(c2)OCO3)nc(N2CCN(C)CC2)n1 was tested, and the growth was -59% (active).
CCCCN1CCN(c2ccc3nc(-c4ccc5nc(-c6cc(OC)c(OC)c(OC)c6)[nH]c5c4)[nH]c3c2)CC1 was tested, and the growth was 45.7% (inactive).
In the case of Cc1cc(=O)oc2cc(Oc3nc(-c4ccc(Cl)cc4)cn4c(-c5ccc(Cl)cc5)cnc34)ccc12, the growth is reported as 84.8% (inactive).
